Whole data set: some 9,900 sequences, median “r (bound/input frequency ratio)” near 0.7, cut for the highest 2% near 6.5. For the sample, the highest values were picked, then their nearest neighbours and some sequences at random.
B1: ENSMUSG00000031028.526|Tub (ssRNA)
RNA: GGGAGUUCUACAGUCCGACGAUCGCUUCGAUAUCCGCAUGCUACUUUCUCUUUUAUGGAAAUGGCAGGUCUAUUUGCCUCAAACGUUAUGUAGAAGUAGUUCUAAGUUUAACAAGCAAUAGAGAUGACUGCUUAGCUAGGAUCUGCAGGGAGCUCUGCUCUGCAAGCACAACACCUGUCUCAUAGAUGGACAGCCUGGUUUCCCUUCUCAGCAGUCCUGGCCUCCCCUUCUCUGUAUUCCUUGCCCCAGCUACGAUAUCCUCAUGGGAUUUCAGGAUGCCAGGUGCCAUCAAAGCAUGCUUUUCUCUUGCGGUCGCACUAGUGUGGAAUUCUCGGGUGUCAAGG
B2: ENSMUSG00000061578.913|Ksr2|118:122 (ssRNA)
RNA: GGGAGUUCUACAGUCCGACGAUCGCUUCGAUAUCCGCAUGCUACAGAGACAGAUUUCCCAGAAUCCCUGGGCCACUUCUCAAUUCUACCCAUGACAGACAUGUCCCAUCCAUGAGCCCAGAUAGUCAAAGACUUCAGCACAAGGGUGUUUAGAGUAGGCACACACGAAGUAUCAAUAAGGUUAUUGAGAUGAGGAUUUAGAAAGAUCCAUGUAUAAAAGGUCUAGAAGGAUGAAGAUCUAAAACAAGAAGACUGCAUGUUAACGCUCCUGCCACUGUUGCCCCUUCCUUUACCCUUGGCAGACCUCUUGCGGUCGCACUAGUGUGGAAUUCUCGGGUGUCAAGG
B3: ENSMUSG00000042529.381|Kcnj12 (ssRNA)
RNA: GGGAGUUCUACAGUCCGACGAUCGCUUCGAUAUCCGCAUGCUAUUUGGGUAAGGUGGGUUUCAUGCUCACCAACCUGAACUGGUCAGGCUGGAUGCUGGCCACAGACAUGAUCAGUCCGACUUGAGUCCCUGCCCUGCCCUGGUUAUGCAGGCUGUACGACGCAGUGUGCAUCAGUCUGAGGAGUCUGGUGGUAAGUAAGCCUCUGCAGCAGACCCUGUCGGAGGCCAUGGGGGCGUGUGUGUGUGUGUGUGUGUGUGUGUGUGUGUGUGUGUGUGUGUGUGUGUGUGAACAUGUGUGAGGGUCUCUUGCGGUCGCACUAGUGUGGAAUUCUCGGGUGUCAAGG
B4: ENSMUSG00000061578.39|Ksr2 (ssRNA)
RNA: GGGAGUUCUACAGUCCGACGAUCGCUUCGAUAUCCGCAUGCUAAGGGUCCCAUGUGUGGUGUGAAGGAGCCACAGACUGAGCACACCACCUCGGACUGUGGAGACCAAGACACAUGCCCAGUGGGCAGACUCAGACUCACACGCUGGACCAGUGUGUGCGCAUGUGUCUACACAUGGACAGGGCCAACUGCUAUCCUUCUGCCUGGACGAGCCAGCUGUGGAGUGUCCCAGCUGUGCUAUCCUGGAACACAGAACCAGGAUGGAACCAGAAACAAUACACCUGCUCCGUUGUCAAGGCUUCUACUCUUGCGGUCGCACUAGUGUGGAAUUCUCGGGUGUCAAGG
B5: ENSMUSG00000042529.380|Kcnj12 (ssRNA)
RNA: GGGAGUUCUACAGUCCGACGAUCGCUUCGAUAUCCGCAUGCUAUUUAAAUUUGGGUAAGGUGGGUUUCAUGCUCACCAACCUGAACUGGUCAGGCUGGAUGCUGGCCACAGACAUGAUCAGUCCGACUUGAGUCCCUGCCCUGCCCUGGUUAUGCAGGCUGUACGACGCAGUGUGCAUCAGUCUGAGGAGUCUGGUGGUAAGUAAGCCUCUGCAGCAGACCCUGUCGGAGGCCAUGGGGGCGUGUGUGUGUGUGUGUGUGUGUGUGUGUGUGUGUGUGUGUGUGUGUGUGUGUGAACAUGUGUCUCUUGCGGUCGCACUAGUGUGGAAUUCUCGGGUGUCAAGG
B6: ENSMUSG00000042529.382|Kcnj12 (ssRNA)
RNA: GGGAGUUCUACAGUCCGACGAUCGCUUCGAUAUCCGCAUGCUAUAAGGUGGGUUUCAUGCUCACCAACCUGAACUGGUCAGGCUGGAUGCUGGCCACAGACAUGAUCAGUCCGACUUGAGUCCCUGCCCUGCCCUGGUUAUGCAGGCUGUACGACGCAGUGUGCAUCAGUCUGAGGAGUCUGGUGGUAAGUAAGCCUCUGCAGCAGACCCUGUCGGAGGCCAUGGGGGCGUGUGUGUGUGUGUGUGUGUGUGUGUGUGUGUGUGUGUGUGUGUGUGUGUGUGAACAUGUGUGAGGGUGUGGAGCUCUUGCGGUCGCACUAGUGUGGAAUUCUCGGGUGUCAAGG
B7: ENSMUSG00000042529.384|Kcnj12 (ssRNA)
RNA: GGGAGUUCUACAGUCCGACGAUCGCUUCGAUAUCCGCAUGCUACAUGCUCACCAACCUGAACUGGUCAGGCUGGAUGCUGGCCACAGACAUGAUCAGUCCGACUUGAGUCCCUGCCCUGCCCUGGUUAUGCAGGCUGUACGACGCAGUGUGCAUCAGUCUGAGGAGUCUGGUGGUAAGUAAGCCUCUGCAGCAGACCCUGUCGGAGGCCAUGGGGGCGUGUGUGUGUGUGUGUGUGUGUGUGUGUGUGUGUGUGUGUGUGUGUGUGUGUGAACAUGUGUGAGGGUGUGGAGGUCCCAGGGUGUCUCUUGCGGUCGCACUAGUGUGGAAUUCUCGGGUGUCAAGG
B8: ENSMUSG00000042529.385|Kcnj12 (ssRNA)
RNA: GGGAGUUCUACAGUCCGACGAUCGCUUCGAUAUCCGCAUGCUACACCAACCUGAACUGGUCAGGCUGGAUGCUGGCCACAGACAUGAUCAGUCCGACUUGAGUCCCUGCCCUGCCCUGGUUAUGCAGGCUGUACGACGCAGUGUGCAUCAGUCUGAGGAGUCUGGUGGUAAGUAAGCCUCUGCAGCAGACCCUGUCGGAGGCCAUGGGGGCGUGUGUGUGUGUGUGUGUGUGUGUGUGUGUGUGUGUGUGUGUGUGUGUGUGUGAACAUGUGUGAGGGUGUGGAGGUCCCAGGGUGUGUGUAUCUCUUGCGGUCGCACUAGUGUGGAAUUCUCGGGUGUCAAGG
B9: ENSMUSG00000031028.210|Tub (ssRNA)
RNA: GGGAGUUCUACAGUCCGACGAUCGCUUCGAUAUCCGCAUGCUAAAUGUAUAAGGUUGGAAACCUUUCAGUAGGGAAUCAGGCAGUUCCCUGUUGAAAGUUGUCUGAGUUUUUGCACACCAUUCUGAUCUGAUGUGGCCUGUGCCUGGCUCCUCUAUGAGGACUUCGAGCUGUGCACAGACCUUAGCAGGACCACUGCACACUUUGUGUCUGUGUGACAGGCAGCCCAAGGGUUCUGGGGCUGGGCUUGGACACGCCCUCCAUUGGGAUGGCACCACUCAUCUGGUGGGCUUGGGAACUCCAAGCUCUUGCGGUCGCACUAGUGUGGAAUUCUCGGGUGUCAAGG
B10: ENSMUSG00000061578.1090|Ksr2 (ssRNA)
RNA: GGGAGUUCUACAGUCCGACGAUCGCUUCGAUAUCCGCAUGCUAAGCAGCCAACCAUGAAAAUAGAGGUUUGUAAUGUACAGAAGGCUGGGGGAGCUUUCAGGGGUGUGGCCAGUUAUGUACAGAUGUGAAGCUGAGGUCUGAAGGAAAUGGAGGAAGUAGGAAGAUCAGACUGGUUGAAUUAGAAGUCUGUCACUCUAGGUGCUAAGUGACCUUGGACCCAGUCAGUUCUUGGAUUUCUGUUGUAGCCCAGGCUAGCCUCGAACCCUUGAUCCUCCUGUUCCUGGUAGAGAAACAGCCACUAACUCUUGCGGUCGCACUAGUGUGGAAUUCUCGGGUGUCAAGG
B11: ENSMUSG00000042529.383|Kcnj12 (ssRNA)
RNA: GGGAGUUCUACAGUCCGACGAUCGCUUCGAUAUCCGCAUGCUAGGGUUUCAUGCUCACCAACCUGAACUGGUCAGGCUGGAUGCUGGCCACAGACAUGAUCAGUCCGACUUGAGUCCCUGCCCUGCCCUGGUUAUGCAGGCUGUACGACGCAGUGUGCAUCAGUCUGAGGAGUCUGGUGGUAAGUAAGCCUCUGCAGCAGACCCUGUCGGAGGCCAUGGGGGCGUGUGUGUGUGUGUGUGUGUGUGUGUGUGUGUGUGUGUGUGUGUGUGUGUGUGAACAUGUGUGAGGGUGUGGAGGUCCCACUCUUGCGGUCGCACUAGUGUGGAAUUCUCGGGUGUCAAGG
B12: ENSMUSG00000043670.121|Diras1 (ssRNA)
RNA: GGGAGUUCUACAGUCCGACGAUCGCUUCGAUAUCCGCAUGCUAUGUCUGCACACCAGGGUGGAUGGGCCCGAGGGCUGGGCCUCAGGCACCAGGCAAUAAACACAGGGCCUGCAGCAAUGCCCUGGCCACCCCGAGUACCACCUCUGGAAUAGCAGACGCCCACAGCACAAGCCCAGGACUGUCCCUUCAGGGGAGGCACACUGGAACCCUGAACUUGGAGUGUGGAGUGGCUGCCUGGACACUGCCCACCUGGACACCAGCCUUCUGCUGAGAUAGAGACCUUGGCACAGUGGCACCUCGACCUCUUGCGGUCGCACUAGUGUGGAAUUCUCGGGUGUCAAGG
B13: ENSMUSG00000061578.23|Ksr2 (ssRNA)
RNA: GGGAGUUCUACAGUCCGACGAUCGCUUCGAUAUCCGCAUGCUAGUGAUGACGUCACAGAGGCUGUCCACACCUUCGACUUGUACCCCGUUACUCAGGCACGAUCAGGGACCACUCAACUAGGACCAAACUGGGCCAGAGAGGGUCCCAUGUGUGGUGUGAAGGAGCCACAGACUGAGCACACCACCUCGGACUGUGGAGACCAAGACACAUGCCCAGUGGGCAGACUCAGACUCACACGCUGGACCAGUGUGUGCGCAUGUGUCUACACAUGGACAGGGCCAACUGCUAUCCUUCUGCCUGGACUCUUGCGGUCGCACUAGUGUGGAAUUCUCGGGUGUCAAGG
B14: ENSMUSG00000043670.183|Diras1|29:33;126:130;160:164;174:183;189:196;229:233 (ssRNA)
RNA: GGGAGUUCUACAGUCCGACGAUCGCUUCGAUAUCCGCAUGCUAGACAGAAUCUGAGCCUCUUUGCUGGUCAACACAACUCUGGAGACUGUCCCCCAUGUCUGCCCUGAGUUACGGAGCCCCUGUGGUAUCUGCGAGACUGUCCAGGAGACUUGAGUGGCUCCUGGGCCACACACCCACCCAGAUGAGGGUGACUUAGAAUUCACACAUUAUGUGCCACACACACACGAUGGCACACACACUGUCUUGGGAUGGGGUGUUCUUGCACCACUUACACAUCUUAGUGAGACCACAGUGUAAGUGGCCUCUUGCGGUCGCACUAGUGUGGAAUUCUCGGGUGUCAAGG

molecular target: TDP-43 (Homo sapiens, UniProt Q13148 1-414); test: RNA Bind-n-Seq with designed 260-mer pool; 25 mM Tris-HCl, 150 mM KCl, 3 mM MgCl2, BSA (printed 500 mg/mL), 20 units/mL SUPERase IN; pH not stated; 500 nM RNA pool, 1 h, 4 C; TDP-43 5, 50, 500 nM; high values mean tight binding; conditions: protein: recombinant; tags: SBP (GST cleaved off with PreScission; pGEX-GST-SBP)
How it was run: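 In 25 mM Tris-HCl, 150 mM KCl, 3 mM MgCl2, BSA and SUPERase IN, 500 nM of an in vitro-transcribed 260-nt 3′ UTR oligo pool was incubated for 1 h at 4 °C with SBP-tagged TDP-43 (5, 50 or 500 nM) captured on streptavidin beads. RNA remaining after washes was biotin-eluted, reverse transcribed, PCR-amplified and sequenced. Binding, R, is the bound-sample abundance of each oligo, normalized to mapped reads, divided by its abundance in input. Each duplicate used a separate, independent protein batch.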

TDP-43, sequence (Q13148 whole entry): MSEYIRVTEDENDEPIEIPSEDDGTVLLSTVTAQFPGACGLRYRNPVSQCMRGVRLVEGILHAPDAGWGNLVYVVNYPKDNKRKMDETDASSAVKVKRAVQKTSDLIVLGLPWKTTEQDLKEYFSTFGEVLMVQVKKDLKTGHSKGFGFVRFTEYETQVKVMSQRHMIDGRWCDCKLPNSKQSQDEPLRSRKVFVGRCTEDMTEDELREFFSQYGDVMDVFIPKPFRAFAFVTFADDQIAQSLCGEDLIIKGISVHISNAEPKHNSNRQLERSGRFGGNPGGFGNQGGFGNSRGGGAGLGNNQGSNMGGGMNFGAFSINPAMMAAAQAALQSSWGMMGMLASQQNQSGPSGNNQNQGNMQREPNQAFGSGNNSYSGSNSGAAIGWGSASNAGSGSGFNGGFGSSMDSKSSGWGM

Point of comparison: B3, binding signal 6.18 R (bound/input frequency ratio). Against it:
- B1 — lower, 0.219 R (bound/input frequency ratio)
- B2 — lower, 0.457 R (bound/input frequency ratio)
- B4 — lower, 0.764 R (bound/input frequency ratio)
- B5 — higher, 7.35 R (bound/input frequency ratio)
- B6 — lower, 6.14 R (bound/input frequency ratio)
- B7 — higher, 7.66 R (bound/input frequency ratio)
- B8 — higher, 7.81 R (bound/input frequency ratio)
- B9 — lower, 2.94 R (bound/input frequency ratio)
- B10 — lower, 1.34 R (bound/input frequency ratio)
- B11 — higher, 8.12 R (bound/input frequency ratio)
- B12 — lower, 0.914 R (bound/input frequency ratio)
- B13 — lower, 0.299 R (bound/input frequency ratio)
- B14 — lower, 0.711 R (bound/input frequency ratio)

Source: paper PMC12864922, “TDP-43 directly inhibits mRNA accumulation in neurites through modulation of mRNA stability”
